Measurements published in PubChem BioAssay AID1159580 (chemical genetic matrix, 2015).
The whole screen tested about 5,500 compounds, of which about 2,000 (36%) were called active. Not shown: some 18% with an inconclusive outcome. No stated cut-off is given here; in the data, active means normalized growth mostly below about 0.91 (no sharp cut-off); inconclusive means no clear call, values can overlap the other calls; inactive means mostly above about 0.92. Some of the results follow.

Experiment: chemical genetic growth profiling, strain panel (AID 1159580);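 further: tested at 20 µM; growth read once vehicle control cultures reached saturation at 30 °C; 1 = growth at the plate median or of vehicle wells; lower values mean less growth of the strain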
Conditions: S. cerevisiae deletion strains, growth OD

Measured: normalized growth

O=S(=O)(c1cc(Cl)ccc1Cl)N1CCc2ccccc2C1
inactive: locus YAR019C, strain CDC15, active compounds read low 0.98 | locus YBL105C, strain PKC1, active compounds read low 0.977 | locus YBR135W, strain CKS1, active compounds read low 0.971 | locus YBR136W, strain MEC1, active compounds read low 0.983 | locus YBR160W, strain CDC28, active compounds read low 0.982 | locus YDL017W, strain CDC7, active compounds read low 0.982 | locus YDL028C, strain MPS1, active compounds read low 0.976 | locus YDL101C, strain DUN1, active compounds read low 0.981 | locus YDL108W, strain KIN28, active compounds read low 0.98 | locus YDL132W, strain cdc53, active compounds read low 0.973 | locus YDL214C, strain PRR2, active compounds read low 1.02 | locus YDR052C, strain DBF4, active compounds read low 0.983 | locus YDR054C, strain cdc34, active compounds read low 0.977 | locus YDR226W, strain ADK1, active compounds read low 0.978 | locus YDR477W, strain SNF1, active compounds read low 1.02 | locus YER123W, strain YCK3, active compounds read low 1 | locus YER133W, strain GLC7, active compounds read low 1.02 | locus YFL009W, strain cdc4, active compounds read low 0.967 | locus YFL029C, strain CAK1, active compounds read low 0.978 | locus YFR003C, strain YPI1, active compounds read low 0.981 | locus YFR019W, strain FAB1, active compounds read low 0.99 | locus YFR028C, strain CDC14, active compounds read low 0.981 | locus YGR040W, strain KSS1, active compounds read low 1.03 | locus YGR052W, strain FMP48, active compounds read low 1.06 | locus YGR092W, strain DBF2, active compounds read low 0.994 | locus YHR030C, strain SLT2, active compounds read low 0.951 | locus YHR079C, strain IRE1, active compounds read low 0.987 | locus YHR082C, strain KSP1, active compounds read low 1.15 | locus YHR205W, strain SCH9, active compounds read low 0.912 | locus YIL147C, strain SLN1, active compounds read low 0.975 | locus YJL095W, strain BCK1, active compounds read low 0.96 | locus YJL128C, strain PBS2, active compounds read low 0.925 | locus YJL157C, strain FAR1, active compounds read low 1.01 | locus YJR016C, strain ILV3, active compounds read low 0.985 | locus YJR066W, strain TOR1 (second series), active compounds read low 1.02 | locus YJR066W, strain TOR1, active compounds read low 1.11 | locus YKL048C, strain ELM1, active compounds read low 1 | locus YKL067W, strain YNK1, active compounds read low 1 | locus YKL101W, strain HSL1, active compounds read low 0.994 | locus YKL193C, strain SDS22, active compounds read low 0.971 | locus YKL203C, strain TOR2, active compounds read low 1.08 | locus YLR113W, strain HOG1, active compounds read low 0.953 | locus YLR133W, strain CKI1, active compounds read low 1 | locus YLR403W, strain SFP1, active compounds read low 0.964 | locus YML070W, strain DAK1, active compounds read low 1.02 | locus YMR001C, strain CDC5, active compounds read low 0.98 | locus YMR205C, strain PFK2 (second series), active compounds read low 0.995 | locus YMR277W, strain FCP1, active compounds read low 0.982 | locus YNL006W, strain LST8, active compounds read low 0.984 | locus YNL020C, strain ARK1, active compounds read low 1.01 | locus YNL161W, strain CBK1, active compounds read low 0.981 | locus YNL183C, strain NPR1, active compounds read low 1.14 | locus YNL207W, strain RIO2, active compounds read low 0.98 | locus YNL222W, strain SSU72, active compounds read low 0.983 | locus YNL307C, strain MCK1 (second series), active compounds read low 0.999 | locus YOL078W, strain AVO1, active compounds read low 0.975 | locus YOL136C, strain PFK27, active compounds read low 1 | locus YOR061W, strain CKA2, active compounds read low 0.99 | locus YOR119C, strain RIO1, active compounds read low 1.08 | locus YOR231W, strain MKK1, active compounds read low 1.06 | locus YOR329C, strain SCD5, active compounds read low 0.985 | locus YPL031C, strain PHO85, active compounds read low 1.01 | locus YPL153C, strain RAD53, active compounds read low 1.01 | locus YPL204W, strain HRR25, active compounds read low 1.02 | locus YPL209C, strain IPL1, active compounds read low 0.979 | locus YPL256C, strain CLN2, active compounds read low 0.987 | locus YPR025C, strain CCL1, active compounds read low 0.977 | locus YPR106W, strain ISR1, active compounds read low 0.986 | locus YPR111W, strain DBF20, active compounds read low 0.978 | strain NNK1, active compounds read low 0.983 | strain TSCII, active compounds read low 0.985
